Source: PubChem (National Center for Advancing Translational Sciences (NCATS))
SMN2 splice up: enhancers of SMN2 splice variant expression. actives 2.8% (n = 210,000). Potency, µM (series often up to 46.1 µM), for the others: top-dose activity change, positive = activation, actives largely listed as activators. HEK293 SMN2-luciferase splicing reporter, luminescence, 30-36 h; also: % of control where 0% means no effect; nearly all actives have a fitted effect of over 55% in size
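HEK293 cells carry an SMN2 minigene-luciferase reporter in which exon 7 inclusion puts luciferase in frame. Cells were seeded at 2000 cells/well, attached for 10-12 hours, then exposed to compounds for 30-36 hours at 37C before ONE-Glo luminescence.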
ELG1 genotoxic: induces genotoxicity in HEK293T cells with luciferase-tagged ELG1. AID 504466. HEK293T ELG1-luciferase reporter, luminescence, 16 h. Potency, µM (series often up to 46 µM), for the others: at the highest dose activity change, positive = activation, usual class: activators. actives 1.3% (n = 330,000); also: % of control where 0% means no effect; nearly all actives have a fitted effect of over 60% in size
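After overnight (16 hr) compound treatment at 37 °C, ELG1-luciferase HEK293T cells were lysed with ONE-Glo; luminescence quantified 30 min later at room temperature.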
FLuc counter: firefly luciferase modulation, counter-screen for miR-21 project | P08659 | purified FLuc, Km substrates, luminescence inhibition | Potency, µM (titrated, usually from 57.5 µM), inactives show at the top dose activity change, negative = inhibition, actives largely listed as inhibitors | actives 6.9% (n = 360,000);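 also: plate controls were vehicle for no effect and reference inhibitor for full effect; nearly all actives have a fitted effect of over 55% in size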
Target sequence (P08659 whole entry, looked up): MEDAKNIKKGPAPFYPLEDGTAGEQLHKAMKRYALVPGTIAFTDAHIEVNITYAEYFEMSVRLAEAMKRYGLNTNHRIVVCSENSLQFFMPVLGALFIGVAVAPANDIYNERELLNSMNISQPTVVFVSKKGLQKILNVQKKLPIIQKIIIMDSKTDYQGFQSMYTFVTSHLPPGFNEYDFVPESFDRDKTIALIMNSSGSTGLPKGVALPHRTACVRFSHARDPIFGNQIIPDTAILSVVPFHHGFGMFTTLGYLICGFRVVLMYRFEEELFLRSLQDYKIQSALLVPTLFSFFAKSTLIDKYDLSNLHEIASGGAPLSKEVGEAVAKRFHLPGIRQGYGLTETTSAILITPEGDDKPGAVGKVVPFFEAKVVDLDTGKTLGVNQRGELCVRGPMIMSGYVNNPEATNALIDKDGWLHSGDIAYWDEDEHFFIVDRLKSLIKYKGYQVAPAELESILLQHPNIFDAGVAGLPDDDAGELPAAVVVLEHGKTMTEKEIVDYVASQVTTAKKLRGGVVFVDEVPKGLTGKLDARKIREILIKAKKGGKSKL
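Purified P. pyralis luciferase (10nM final) with 10uM D-luciferin and 10uM ATP (Km levels) in 50mM Tris acetate pH 7.5, 10mM Mg acetate, 0.01% Tween-20, 0.05% BSA; qHTS 6-point titration, ~60 µM downward; luminescence read.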
NPC1 prom act: activators of NPC1 promoter. Huh7 NPC1 promoter luciferase reporter, 24 h. Potency, µM (titrated, usually from 9.22 µM), without a hit: at the highest dose activation, most hits filed as activators. actives 2.4% (n = 320,000); also: % of control where 0% means no effect; nearly all actives have a fitted effect of over 60% in size
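Quantitative HTS used a cell-based reporter: Huh7 cells stably bearing the NPC1 promoter upstream of luciferase were treated with compounds for 24 h, and promoter activation was read as luminescence.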
Rab9 prom act: Rab9 promoter activation. Huh7 Rab9 promoter-luciferase reporter, luminescence, 24 h. actives 2.8% (n = 320,000). AID 485297. Potency, µM (series often up to 9.22 µM), without a hit: top-dose activation, negative = inhibition, most hits filed as activators; also: % of control where 0% means no effect; nearly all actives have a fitted effect of over 60% in size
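Stable Rab9-luc Huh7, 1500 cells/well, 2 h settle; cmpd in DMSO, 24 h, 37 °C/5% CO2; luciferase reagent 10 min RT; luminescence.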
* = called active by the depositor; u = inconclusive; x = not tested or not shown; [ ] = another dose, or the depositor's remark. Most compounds without a hit are left out; they make up all but 7.5% or so of the library. Calls follow the shape of the dose curve; as a rule, active = well fitted curve in the direction sought with a large enough effect; inconclusive = small, poorly fitted or top-dose-only effect, or another doubt; inactive = no such curve, though single readings can be large; an effect the other way counts as inactive or inconclusive. Potency is read from the fitted curve at half-maximal effect.

SMILES | SMN2 splice up | ELG1 genotoxic | FLuc counter | NPC1 prom act | Rab9 prom act
N/C(=N\OC(=O)c1ccccc1)c1ccncc1 | 25.2% | u | 19µM* | u | 2.82µM*
COc1ccc(N=Nc2n(C)c3ccccc3[n+]2C)cc1 | x | 0.92µM* | 0.0757µM* | 0.708µM* | u
COCCn1c(C)cc(C(=O)COC(=O)c2ccc(Br)o2)c1C | 26.0% | 4.11µM* | 1.9µM* | 3.16µM* | u
CCc1nc(SCC(=O)c2ccc3c(c2)OCCO3)c2ccccc2n1 | -37.3% | -5.9% | u | 0.2% | -1.3%
COc1cc(OC)c(NS(=O)(=O)c2ccc3oc(=O)c4ncn(C)c4c3c2)cc1Cl | x | x | -11.7% | x | x
COC(=O)C(C(=O)OC)c1ccc(NC(=O)c2cccc(Cl)c2)cc1 | u | 17.6% | -0.7% | u | u
Cc1ccc(C(=O)Nc2cccc(-c3nc4cccnc4s3)c2C)cc1 | x | x | -9.3% | x | x
O=C(Nc1ccc(S(=O)(=O)C(F)F)cc1)c1ccc2c(=O)n3c(nc2c1)CCC3 | x | -3.7% | -3.6% | -12.3% | -25.7%
COc1cccc(/C=N/Nc2nccnc2Cl)c1O | -65.7% | 2.59µM* | 2.69µM* | -18.1% | -22.6%
CC(=O)Oc1ccc(Cl)cc1/C=C/c1cc(OC(C)=O)c2ccccc2n1 | -21.2% | 0.4% | -18.2% | 24.3% | 6.4%
O=C(CN1C(=O)c2ccccc2S1(=O)=O)Nc1ccc(S(=O)(=O)N2CCCCC2)cc1 | -14.8% | x | 4.8% | x | x
Cc1ccc(S(=O)(=O)N/N=C\c2ccc3c(c2)OCO3)cc1C | x | 4.2% | -12.2% | 0.8% | -3.1%
CCc1ccc(-c2csc(NC(=O)COC(=O)CCc3nc4ccccc4s3)n2)cc1 | 5.62µM* | u | u | 2.82µM* | 3.16µM*
O=C1c2ccccc2C(=O)N1CCSc1ccccc1 | u | 11.6µM* | 4.26µM* | 2.82µM* | u
COc1ccccc1-c1ccc(SCc2cccc(F)c2)nn1 | 22.8% | 7.0% | 23.9µM* | 11.8% | 19.0%
CCCOC(=O)c1ccc(-c2ccc(C=O)o2)cc1 | 1.26µM* | u | 13.5µM* | u | u
Cc1ccc(NC2=Nc3ccccc3CC2)cc1 | 11.9% | 0.731µM* | 1.9µM* | 0.398µM* | 0.398µM*
COc1ccc(C(CNC(=O)CSc2ccccc2F)N2CCOCC2)cc1 (configuration not stated) | x | 3.4% | u | 0.9% | 5.3%
CN(C)C(CNC(=O)CNC(=O)c1ccc2ccccc2c1)c1ccccc1 (configuration not stated) | x | 3.2% | 0.3% | u | -4.4%
COc1ccccc1-c1nnc(NC(C)=O)s1 | 25.1µM* | u | 6.75µM* | u | u
CC(=C\c1ccccc1)/C=C1/SC(=O)N(CCCC(=O)Nc2ccc(C(=O)O)cc2)C1=O | 8.2% | u | 16.9µM* | 17.2% | 2.5%
CC1=NN(c2ccccc2)C(=O)/C1=C/c1cccs1 | 3.4% | 17.5% | 8.49µM* | 8.6% | -1.6%
O=C(Nc1ccccc1C(=O)N/N=C/c1ccncc1)c1ccccc1 | x | -13.9% | 1.9µM* | u | u
COc1ccccc1NC(=O)CSc1nnc(CNC(=O)c2ccco2)o1 | -8.9% | x | -0.7% | x | x
CSCCC1NC2(C(=O)Nc3c(Cl)cccc32)[C@@H]2C(=O)N(C3CCCC3)C(=O)[C@H]12 (some centres not stated) | -0.8% | -1.4% | 1.8% | 2.9% | 0.8%
SMILES | SMN2 splice up | ELG1 genotoxic | FLuc counter | NPC1 prom act | Rab9 prom act
O=C(Nc1c(C(=O)O)oc2ccccc12)c1ccc(C(F)(F)F)cc1 | x | x | 9.53µM* | x | x
CC(=O)c1c(C)[nH]c(C(=O)Nc2cccc(S(=O)(=O)N(C)C)c2)c1C | 11.2µM* | u | -17.8% | 1.0% | u
O=C(Nc1nc2ccccc2c(=O)s1)c1ccco1 | x | -0.1% | 15.1µM* | -1.9% | -12.7%
O=C(Nc1cc(S(=O)(=O)N2CCCCC2)ccc1N1CCOCC1)c1ccc(C(F)(F)F)cc1 | x | 2.0% | 5.1% | -1.4% | -6.2%
O=C(Nc1ccc(Cl)cc1)c1cccs1 | 23.4% | x | 12µM* | x | x
COc1ccc(OCC(=O)NNC(=O)Nc2cccc(Cl)c2)cc1 | x | -4.3% | -0.8% | 1.4% | -1.5%
COc1ccc(-n2nc(C(=O)NCC(=O)N3CCCCC3)c3ccccc3c2=O)cc1 | x | 1.0% | 3.01µM* | 3.7% | 10.9%
Cc1cc(C)c2c(N)c3cccc(C)c3nc2n1 | 17.8µM* | -9.5% | -12.6% | -24.2% | -36.1%
Oc1ccc(Br)cc1/C=N/N1CCN(Cc2ccccc2)CC1 | -18.4% | 2.5% | u | 14.6% | 3.2%
COc1ccc(C(=O)CSc2nnc(-c3ccc(C)cc3)o2)cc1 | 1.0% | u | -0.6% | 0.2% | -7.1%
C/C=C\C(=O)Nc1cccc(C2=NOC3(C2)C[C@@H](C(N)=O)N(C(=O)C2(C)CC2)C3)c1 (some centres not stated) | x | 2.6% | -1.8% | -5.0% | -9.5%
O=C(c1c[nH]c2ccc(S(=O)(=O)Nc3ccccc3F)cc2c1=O)N1CCCCCC1 | 11.3% | x | u | x | x
CC(C)CNC(=O)COCc1cc(-c2ccc3c(c2)OCO3)on1 | x | u | u | 19.9% | 27.6%
O=C(Nc1nc(-c2ccccc2)cs1)c1ccc2c(=O)n3c(nc2c1)CCCCC3 | x | -19.2% | 12µM* | -14.9% | -18.0%
O=C(O)c1ncc(-c2ccccc2)cn1 | -9.2% | 0.6% | -14.1% | -1.7% | -2.6%
Cc1csc2nc(COC(=O)c3ccccc3NC(=O)c3ccc(C(C)(C)C)cc3)cc(=O)n12 | x | x | 2.69µM* | x | x
Cc1ccc(S(=O)(=O)N2CCN(C(=O)CSc3n[nH]c(N)n3)CC2)c(C)c1 | x | 0.1% | -0.3% | -4.4% | 0.7%
O=C(CNC(=O)c1ccccc1F)OCCCOC(=O)CNC(=O)c1ccccc1F | x | 0.0% | -1.8% | -1.0% | 10.8%
Cn1c(SCc2ccccc2F)nnc1-c1ccccn1 | 11.2µM* | u | u | 3.98µM* | 2.24µM*
Cc1cccc(NC(=S)NC(=O)c2ccc(-c3ccccc3)cc2)n1 | x | u | 10.7µM* | 2.82µM* | 2.24µM*
Nc1nc(-c2c[nH]c3ccccc23)cs1 | u | -1.8% | u | 11.8% | u
CCOc1ccc(-c2nnn(CC(=O)NCc3ccc(F)cc3)n2)cc1OCC | -5.3% | -2.2% | -0.1% | -0.7% | 5.3%
CCOC(=O)C(C(=O)OCC)N(C#N)c1nc(SC)nc(N(C)C)n1 | -24.1% | -1.3% | 7.2% | -2.0% | 4.4%
CC(C)(C)c1ccc(-c2nnc(NC(=O)c3ccccc3)s2)cc1 | 2.2% | 3.1% | 1.69µM* | u | u
O=C(O)Cc1ccc(NC(=O)Nc2ccc(Br)cc2)cc1 | x | 0.0% | 6.75µM* | 3.4% | -9.7%
CCN(CC(=O)NC1CCS(=O)(=O)C1)Cc1nc2c(Br)cc(Br)cc2c(=O)[nH]1 (configuration not stated) | -13.8% | -2.8% | -17.8% | -5.2% | -2.5%
CCOC(=O)c1c(C)[nH]c(C(=O)C(C)Sc2ccc(Cl)cc2)c1C (configuration not stated) | 1.9% | 0.7% | 26.9µM* | 13.6% | u
O=C(Nc1cccc(Cl)c1)c1cnn2cccnc12 | 10µM* | u | 7.57µM* | u | 2µM*
CCN(CC)S(=O)(=O)c1cccc(C(=O)OCC(=O)c2ccc3c(c2)OCCO3)c1 | -38.1% | -1.2% | 0.536µM* | -2.0% | 1.4%
CCOc1ccc(S(=O)(=O)c2cn(Cc3ccccc3C)c3ccc(OC)cc3c2=O)cc1 | 0.3% | x | -0.6% | x | x
